# Data reported in PubChem BioAssay AID1709 (National Center for Advancing Translational Sciences (NCATS), 2009).
# Activity calls are given as the source filed them.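 The calls were made as follows: active = lower max turbidity than the uninhibited signal, meaning microtubule assembly was blocked; inactive = reaching the full max turbidity.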
# Test: Assay for Inhibitors of Tau-Mediated Microtubule Assembly
# Details: purified tubulin + K18 tau, A340 turbidity kinetics, 45 min, at 50 µM; half-max time: measured here: time to half-max turbidity, stronger effect = higher value; max turbidity: stronger effect = lower value
# Source text: NIH Molecular Libraries Probe Production Network [MLPCN] NIH Chemical Genomics Center [NCGC] MLPCN Grant: X01 MH083262-01 Assay Provider: Carlo Ballatore, University of Pennsylvania NCGC Assay Overview: The microtubule-associated protein tau is an abundant protein in the axons of neurons that stabilizes microtubules. With its ability to modulate microtubule dynamics, tau contributes directly or indirectly, to key structural and regulatory cellular functions. Particularly important is the influence tau exerts on axonal transport, which allows signaling molecules, trophic factors and other essential cellular constituents to travel along the axons. Under pathological conditions, tau becomes sequestered into insoluble aggregates called neurofibrillary tangles. This phenomenon is believed to have pathological consequences by promoting axonal transport deficits that ultimately lead to synaptic dysfunction and neuronal loss. Because tau binds and stabilizes microtubules, tau fibrillization inhibitors were tested whether they interfere with tau-mediated tubulin polymerization. An in vitro assay was used where purified brain tubulin monomers were assembled into microtubules after the addition of GTP and tau. Microtubule assembly was monitored by the change in absorbance at 340 nm. Hong, M., Zhukareva, V., Vogelsberg-Ragaglia, V., Wszolek, Z., Reed, L., Miller, B. I., Geschwind, D. H., Bird, T. D., McKeel, D., Goate, A., Morris, J. C., Wilhelmsen, K. C., Schellenberg, G. D., Trojanowski, J. Q., and Lee, V. M. Y. (1998) Science 282, 1914-1917.
# NCGC Assay Protocol Summary: Lyophilized bovine brain tubulin was reconstituted in RAB (100 mM MES, pH 6.9; 1 mM EDTA; 0.5 mM MgSO4) at a concentration of 10 mg/ml. Compounds (50 uM) were added to K18 tau (40 uM) in RAB and pre-incubated at room temperature for 60 minutes. To initiate the MT assembly reaction, 8.25 ul per well of 10 mg/ml tubulin was dispensed on a UV-clear 384-well plate, followed by 1.0 ul of 100 mM GTP in RAB and 41.25 ul of the compound:tau mixture. […] The plate was incubated in a Spectramax M5 plate reader at 37 C and the absorbance at 340 nm was read every minute for 45 minutes.
Structure (SMILES),half-max time [min],max turbidity
COC(=O)c1nn(-c2ccc(OC)cc2)c(=O)c2c(N)sc(C)c12,13.3,0.579 (inactive)
COC(=O)c1c(NC(=O)CCCOc2ccc(C)cc2)sc2c1C(C(=O)OC)CC2 (stereo unspecified),11.1,0.764 (inactive)
COC(=O)c1c(NC(=O)CCCOc2cccc(C)c2)sc2c1C(C(=O)OC)CC2 (stereo unspecified),12,0.825 (inactive)
COC(=O)c1c(NC(=O)CCCOc2ccc(C(C)(C)C)cc2)sc2c1C(C(=O)OC)CC2 (stereo unspecified),12.6,1.01 (inactive)
COC(=O)c1c(NC(=O)C(C)(C)C)sc2c1C(C(=O)OC)CC2 (stereo unspecified),12.9,0.839 (inactive)
O=C(Cc1ccccc1)Nc1sc2c(c1C(=O)Nc1ccc(Cl)cc1)CCCC2,10,0.682 (inactive)
CCOC(=O)c1nn(-c2ccccc2)c(=O)c2c(N)scc12,12.3,0.65 (inactive)
CCOC(=O)c1nn(-c2ccc(OC)cc2)c(=O)c2c(N)scc12,12.7,0.782 (inactive)
